TGFb SMAD3 inh: qHTS for Inhibitors of TGF-b; HepG2 CAGA-GFP TGF-b/SMAD3 reporter, GFP fluorescence, 18 h; TGF-beta stimulated, 500 pg/mL final; Potency, µM (doses to about 46.1 µM), for inactives: at the highest dose activity, negative = inhibition, hits mostly inhibitors; actives 1.2% (n = 410,000); further: on the % scale 0 is the no-effect control and ±100 the full control effect; nearly all actives have a fitted effect of over 65% in size
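GFP signal (ex488/em500-530) from TGF-beta-stimulated HEPG2 CAGA-GFP cells, 500 pg/mL final, 18 h at 37 degrees C in DMEM plus 1% FBS, normalized to unstimulated and DMSO-stimulated controls.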
HepG2 viability: qHTS for Inhibitors of TGF-b: Cytotox Counterscreen; AID 588856, 2011; Potency, µM (doses to about 46.1 µM), without a hit: at the highest dose activity change, negative = cytotoxicity, usual class: cytotoxic; HepG2 CAGA-GFP viability, ATP luminescence, 18 h; actives 0.76% (n = 410,000)
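HepG2 CAGA-GFP cells (1000/well, DMEM with 1% FBS) received compound, then TGF-beta at 500 pg/mL final, and were incubated 18 hours at 37 degrees C. Viability was read by CellTiter-Glo luminescence. Media-only wells were set as complete cell-killing and DMSO as no toxicity.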
ATXN2 expr inh: Primary qHTS for Inhibitors of ATXN expression | Potency, µM (highest dose often 57 µM), for inactives: at the top dose activity change, negative = inhibition, usual class: inhibitors | HEK-293 ATXN2-luciferase reporter, luminescence, 24 h | AID 1745845, 2022 | actives 0.72% (n = 360,000); further: on the % scale 0 is the no-effect control and ±100 the full control effect; nearly all actives have a fitted effect of over 55% in size
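ATXN2-luciferase reporter cells (luciferase flanked by upstream and downstream ATXN2 gene portions) were treated 24 h at 37 °C with compounds at up to 57 uM. SteadyGlo luminescence gave expression; GF-AFC fluorescence gave viability.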
S2 tox: Viability Counterscreen for Primary qHTS for Inhibitors of ATXN expression; Potency, µM (series often up to 56.7 µM), actives largely listed as cytotoxic; S2 cells (HEK-293 line with an ATXN2-luciferase reporter) viability, CellTiter-Fluor protease fluorescence, 24 h; AID 651635, 2014; actives 0.49% (n = 400,000); further: nearly all actives have a fitted effect of over 40% in size
VP16 counter: VP16 counterscreen qHTS for inhibitors of ROR gamma transcriptional activity | actives 3.5% (n = 310,000) | Drosophila S2 Gal4-VP16 UAS-luciferase, luminescence, 20 h | Potency, µM (doses to about 53.6 µM), inactives show at the highest dose activity, negative = inhibition, most hits filed as inhibitors;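 further: Gal4-VP16 expression switched on by copper sulfate through the metallothionein promoter; on the % scale 0 is the no-effect control and ±100 the full control effect; nearly all actives have a fitted effect of over 50% in size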
RORgamma inh: qHTS for inhibitors of ROR gamma transcriptional activity | Drosophila S2 Gal4-RORgamma UAS-luciferase reporter, 20 h | Potency, µM (titrated, usually from 53.6 µM), for inactives: top-dose activity change, negative = inhibition, usual class: inhibitors | actives 5.4% (n = 310,000); further: on the % scale 0 is the no-effect control and ±100 the full control effect; nearly all actives have a fitted effect of over 60% in size
Target sequence (P51450 whole entry, looked up, the tested form may be a part): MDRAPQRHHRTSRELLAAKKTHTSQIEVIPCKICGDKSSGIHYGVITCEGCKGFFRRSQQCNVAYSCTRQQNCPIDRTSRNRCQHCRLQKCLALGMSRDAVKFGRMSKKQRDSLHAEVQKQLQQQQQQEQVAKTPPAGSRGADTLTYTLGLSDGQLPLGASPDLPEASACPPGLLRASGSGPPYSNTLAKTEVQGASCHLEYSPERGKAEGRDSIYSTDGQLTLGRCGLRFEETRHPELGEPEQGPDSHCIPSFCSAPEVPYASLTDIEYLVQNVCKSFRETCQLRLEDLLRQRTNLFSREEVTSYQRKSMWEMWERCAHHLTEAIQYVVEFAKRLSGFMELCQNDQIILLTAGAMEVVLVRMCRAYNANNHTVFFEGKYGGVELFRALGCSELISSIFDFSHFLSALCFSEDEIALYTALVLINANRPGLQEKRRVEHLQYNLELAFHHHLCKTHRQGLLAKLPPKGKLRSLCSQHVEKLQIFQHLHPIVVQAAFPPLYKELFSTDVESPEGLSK
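Read-out: Photinus luciferase luminescence; inhibitors lower reporter signal. Insect Schneider cells with Gal4-ROR gamma fusion under metallothionein promoter, UAS reporter; 700 uM final copper sulfate induction, 20 hr, ambient temperature.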
An asterisk follows results filed as active; i = inactive; ? = inconclusive; / = no result given; ! = a repeat was not active; [ ] = dose if it differs, or a comment. Compounds with a hit are over-represented: about 6.3% of the library has one in this group of screens. The call rests on the fitted dose curve; in most records, active means well fitted curve in the direction sought with a large enough effect; inconclusive means small, poorly fitted or top-dose-only effect, or another doubt; inactive means no such curve, though single readings can be large; an effect the other way counts as inactive or inconclusive. Potency means the concentration at half of the fitted maximal effect.

SMILES	TGFb SMAD3 inh	HepG2 viability	ATXN2 expr inh	S2 tox	VP16 counter	RORgamma inh
O=C(C[C@@H]1C[C@@H]2c3cc(NS(=O)(=O)c4ccc(F)cc4)ccc3O[C@@H]2[C@@H](CO)O1)NC1CCCCC1	-26%	-54%	-6%	i	/	/
CN(C)c1ccc(C=NNC(=O)c2cccnc2)cc1	?	-2%	28%	i	/	/
O=[N+]([O-])c1ccc(/C=N/n2c(CO)nc3ccccc32)s1	?	-13%	?	i	-25%	-29%
CCOC(=O)c1cnc(-n2nc(C)cc2C)nc1Nc1ccc(N(C)C)cc1	-3%	-18%	?	i	1.1µM*	0.79µM*
Cc1ccc(CN2CCc3nc(SCC(=O)Nc4cccc(C)c4C)[nH]c(=O)c3C2)cc1	2%	-5%	4%	i	/	/
CN(c1ccccc1)S(=O)(=O)c1ccc(NC(=S)NC(=O)c2ccccc2)cc1	26%	8%	-2%	i	?	18µM*
O=C(COc1ccccc1)N/N=C/c1ccc([N+](=O)[O-])o1	11µM*	11µM*	/	?	16µM*	10µM*
Cc1ccc(Cn2cc(CN3CC(N4CCN(C5CCN(C)CC5)CC4)CS3(=O)=O)nn2)cc1 (stereo not drawn)	/	/	0%	i	/	/
O=C1CC(c2cccc([N+](=O)[O-])c2)c2cc3c(cc2N1)CCC3 (stereo not drawn)	?	-6%	?	?	?	34%
O=C(Nc1ccc(Cl)c([N+](=O)[O-])c1)c1ccc(NCCCN2CCOCC2)c([N+](=O)[O-])c1	7%	-15%	32µM*	?	?	5µM*
Cc1ccc(C)c(CN2CCC(CNC(=O)Nc3ccc(Br)cc3F)CC2)c1	?	-84%	20µM*!	?	-12%	-2%
CC(C)(C)n1nnnc1C(c1ccc(Cl)cc1)N(Cc1cccnc1)Cc1ccco1 (stereo not drawn)	?	-69%	-22%	i	-3%	?
CCC1C(=O)NCCN1Cc1ccc2c(c1)CN(Cc1ccc(OC)cc1OC)CCO2 (stereo not drawn)	/	/	/	i	/	/
CCOC(=O)C1CCN(S(=O)(=O)c2c(Cl)ccc3nonc23)CC1	/	/	/	/	2.8µM*	2.2µM*
c1csc(CNc2ncncc2-c2ccc3c(c2)OCO3)c1	/	/	/	/	-14%	-15%
C[C@@H]1CN([C@@H](C)CO)C(=O)c2cc(Br)cnc2O[C@@H]1CN(C)C(=O)CN(C)C	-5%	-3%	1%	i	/	/
CC(C)NC1CCC(Nc2ccnc3cc(Cl)ccc23)CC1 (stereo not drawn)	-1%	-15%	?	i	/	/
Cc1ccc(Oc2ccc(C(F)(F)F)cc2[N+](=O)[O-])c([N+](=O)[O-])n1	15%	22µM*	53%	?	21%	20%
COc1ccc(/C=N/NC(=O)c2cc(-c3ccccc3OC)nc3ccccc23)cc1COC(C)=O	-2%	-14%	-10%	i	8%	10%
COCc1c(C(=O)NC2CCCC2)cnn1-c1nccc(-c2cc(C)sc2C)n1	/	/	/	i	/	/
CCN1C(=O)[C@@H]2Cc3c([nH]c4ccccc34)C(c3cc(OC)c(OC)c(OC)c3)N2C1=S (stereo partly drawn)	158%	-27%	/	i	19%	17%
Cc1ccc(S(=O)(=O)ON2C(=O)c3ccccc3C2=O)c(C)c1	?	-2%	?	?	?	20µM*
CC(NCc1cc(Br)ccc1OCC(=O)NCc1ccccc1)c1ccccc1 (stereo not drawn)	13µM*	-89%	-27%	?	?	?
Fc1ccc(C(c2ccc(F)cc2)N2CCNCC2)cc1	/	/	-11%	i	/	/
CCOc1ccc(-c2cn3c(n2)sc2cc(C(=O)NCCCN(CC)CC)ccc23)cc1	?	10µM*	8.9µM*	13µM*	/	/
SMILES	TGFb SMAD3 inh	HepG2 viability	ATXN2 expr inh	S2 tox	VP16 counter	RORgamma inh
COc1ccc(NC(=O)C(=O)Nc2cccc3cccnc23)c(OC)c1	-3%	-4%	/	i	2.5µM*	1.4µM*
CN1CCN(C2Cc3cc(F)ccc3Sc3ccc(Cl)cc32)CC1 (stereo not drawn)	32µM*	-105%	/	?	/	/
CC(C)CN1CC(C)C(=O)NC1=S (stereo not drawn)	-3%	0%	1%	i	/	/
c1ccc(CSc2nnc(NC3CCCCC3)s2)cc1	-7%	-10%	/	i	/	/
Cc1ccc(C2CCN(C(=S)Nc3cccc(C)c3)C2)cc1 (stereo not drawn)	?	-46%	/	i	-7%	7.9µM*
CCCn1c(C)nc2c(NC3CCCCC3)nc(C)nc21	/	/	/	/	9%	16µM*
Cc1cc(-n2c(SCC(=O)NCCC3=CCCCC3)nc3n[nH]c(C)c3c2=N)ccc1Cl	?	-79%	/	?	?	?
Cc1cccc(C)c1Nc1c(-c2ccccc2Cl)nc2cnccn12	-22%	-22%	-23%	i	/	/
Cc1ccccc1OCCCCn1cnc2ccccc21	0%	-18%	-2%	i	10µM*	-101%
O=C(COC(=O)C1CC2C=CC1C2)Nc1c(Br)cc([N+](=O)[O-])cc1Br (stereo not drawn)	12%	-3%	2%	i	/	/
O=Nc1c(O)n(Cc2ccccc2)c2ccccc12	-20%	-29%	-16%	i	-12%	-6%
CC1Cc2ccccc2C(CCc2ccccc2)=N1 (stereo not drawn)	8%	-5%	/	i	-5%	13µM*
COc1ccc(C(=O)NC(=S)NC(C)(C)C)cc1Br	?	-45%	42%	i	7.9µM*	2µM*
CCN(CC)c1ccc(C(=O)N/N=C/c2ccccc2OC(F)F)cc1	?	-42%	?	i	?	2.5µM*
CCCC(=O)Nc1c(-c2cccc(OC)c2)c(=O)c2ccccc2n1C	-12%	-13%	-10%	i	6%	-2%
Cc1nn(-c2ccccc2)c(Cl)c1/C=C/C(=O)c1ccccc1	?	11µM*	27%	i	1%	-36%
Cc1nn(-c2ccccc2)c(Cl)c1/C=N/NC(=O)c1ccc(NS(=O)(=O)c2cccs2)cc1	/	/	/	/	-28%	-16%
COc1ccc(C(=O)NC(=S)N(C)C2CCCCC2)cc1Br	-23%	-29%	-37%	i	0.71µM*	0.71µM*
Cc1oc(-c2ccccc2Cl)nc1CS(=O)(=O)CC(=O)NC(C)CCc1ccccc1 (stereo not drawn)	10µM*	-14%	?	?	/	/
CC(C)N(C(=O)[C@H]1CC(CC(=O)NCCc2ccccn2)C(=O)N2CCc3c([nH]c4ccccc34)[C@]12C)C(C)C (stereo partly drawn)	?	-23%	-4%	i	/	/
CC(C)(C)c1ccc(/C=C/C(=O)c2ccc(NC3=NCCCS3)cc2)cc1	?	-91%	?	i	5.6µM*	?
Nc1c(-c2nc(-c3ccc4c(c3)OCO4)cs2)c2ccccn2c1C(=O)c1ccccc1	-1%	-42%	5%	i	/	/
CCCCC1=CC2=C(OC(C)=O)C(=O)C(C)(OC(=O)CC)C(=O)C2=CO1 (stereo not drawn)	/	/	/	/	5%	-2%

Assay outcomes deposited in PubChem by National Center for Advancing Translational Sciences (NCATS).
